High-throughput results (PubChem BioAssay)
EWS-Fli block – EWS/Fli-driven NR0B1 reporter inhibitors, primary screen, A673 cells, NR0B1 luciferase, luminescence, MLPCN library; viability-normalised; inhibition, % at 12.6 µM; 350,000 tested, 0.67% active; AID 651661, 2012;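 active = mean inhibition of at least 50% after viability correction, with every replicate also passing that limit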;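 note: firefly luciferase signal divided by Alamar Blue viability fluorescence both relative to DMSO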
RAD54 branch – inhibitors of human RAD54 branch migration, primary screen, biochemical, fluorescence, single point | DNA repair and recombination protein RAD54-like (Homo sapiens), Q92698 | RAD54 Holliday junction branch migration, FAM/BHQ fluorescence | inhibition, % at 10.4 µM | 360,000 tested, 0.14% active | AID 602329, 2012;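 active = mean normalized replicate activity at least 40 and at least half of replicates scoring 40 or more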;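 note: 0% = median of neutral control wells and 100% = median of positive control wells; inhibitors cause a drop in the FAM fluorescence signal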
LGR2 inh – inhibitors of bursicon-induced LGR2 CRE-luciferase signal, primary screen, cell-based, HEK293, CRE-luciferase reporter, bursicon stimulation; bursicon-stimulated, 4 h; inhibition, % at 9.99 µM; 380,000 tested, 0.35% active;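 active = drop in luminescence signal, shown as inhibition above about 50% in the replicate tests, limit read from the data, passing the limit was not always enough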;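 note: agonist challenge used bursicon conditioned medium at about half maximal strength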
CFTR F508del cor – F508del CFTR correction, initial screen, CFBE line, single point; CFBE cells, YFP halide quenching; stimulated with forskolin plus potentiator P3; % fluorescence drop versus neutral controls; activity (quench increase), % at 7.58 µM; 350,000 tested, 0.36% active; AID 720511, 2013;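 active = mean added fluorescence quench of at least 8% versus neutral control, with both replicates also reaching 8%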;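 note: cells transiently co-express mutant CFTR-F508del with the halide-sensitive YFP; corrector assay measuring rescue of mutant channel to the surface after 24 h compound exposure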
RAD52 anneal inh – RAD52 DNA annealing inhibitors, primary screen, biochemical, FRET, single point, set 2. DNA repair protein RAD52 homolog (Homo sapiens), P43351. recombinant RAD52 DNA annealing, FRET fluorescence. inhibition, % at 18.7 µM. 360,000 tested, 0.46% active. AID 651710, 2012;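 active = every replicate showing at least 50% inhibition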
Target sequence (P43351 whole entry, looked up): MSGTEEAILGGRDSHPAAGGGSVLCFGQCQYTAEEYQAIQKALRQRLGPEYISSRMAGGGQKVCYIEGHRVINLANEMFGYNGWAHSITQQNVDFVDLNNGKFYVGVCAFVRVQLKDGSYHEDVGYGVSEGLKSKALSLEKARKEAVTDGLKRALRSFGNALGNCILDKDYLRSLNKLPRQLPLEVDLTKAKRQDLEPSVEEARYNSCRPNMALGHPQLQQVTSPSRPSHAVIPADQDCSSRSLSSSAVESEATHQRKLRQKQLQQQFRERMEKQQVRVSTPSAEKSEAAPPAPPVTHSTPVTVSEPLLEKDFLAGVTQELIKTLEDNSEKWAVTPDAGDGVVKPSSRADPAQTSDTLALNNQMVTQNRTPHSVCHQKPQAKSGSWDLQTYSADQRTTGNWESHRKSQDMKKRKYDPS
GSIS activator – GLuc luminescence reporter in INS-1E cells, primary screen for activators of glucose-dependent secretion of insulin | INS-1E GLuc reporter insulin secretion, 2-3 h | activation, % at 16.6 µM | 370,000 tested, 0.61% active;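 active = lowest replicate activation of at least 40%, so every replicate reaches that level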;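 note: 0% = median of neutral control wells and 100% = median of IBMX positive control wells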
Active calls of the source: *; . = not tested or not shown; ! = not active in a repeat. Most compounds without a hit are left out; they make up all but 1.8% or so of the library.

SMILES | EWS-Fli block | RAD54 branch | LGR2 inh | CFTR F508del cor | RAD52 anneal inh | GSIS activator
COc1ccc(C2=NN(C(=O)CCCC(=O)O)C(c3cccs3)C2)cc1OC (centres undefined) | -58.9 | . | 1.1 | 2.0 | -26.1 | 103.8*
Cc1ccc2sc(N(CCCN(C)C)C(=O)c3ccc(S(=O)(=O)N(C)C)cc3)nc2c1C | 9.8 | . | 4.9 | 0.7 | 12.1 | 2.2
COc1ccc(/C(C)=N/Nc2nc3ccccc3n3cnnc23)cc1OC | -29.6 | . | -20.2 | 0.6 | -39.9 | 44.1*
O=C(C[C@@H]1C[C@H]2c3cc(NS(=O)(=O)c4ccc(F)cc4)ccc3O[C@H]2[C@@H](CO)O1)NCc1ccc(Oc2ccccc2)cc1 | 59.3* | 14.3 | . | 1.0 | -27.6 | -29.1
CC1(C)CC(=O)C=C(c2ccc(Oc3ccccc3)cc2)C1=O | -27.9 | 8.7 | -18.9 | -1.3 | -20.2 | -16.8
COc1ccc(C#Cc2ccc([C@H]3[C@H](CO)N4CCCCN(C)C[C@@H]34)cc2)cc1 | -23.4 | 3.3 | -61.3 | -1.7 | 63.3* | 3.1
Cc1cc(Br)c(S(=O)(=O)n2nnc3ccccc32)cc1C | . | -8.1 | -7.3 | . | . | 5.4
COC(=O)C1=C(C)N(Cc2ccc(C(F)(F)F)cc2)C(=NCC2CC2)NC1c1ccccc1 (centres undefined) | 6.4 | . | 15.0 | -0.9 | 8.4 | 60.4*
CCOc1ccc(Oc2ccc(S(=O)(=O)N3CCOCC3)cc2NC(=O)C2=COCCO2)cc1 | 19.6 | 1.3 | 11.6 | -1.6 | -7.0 | -21.0
O=C1Nc2ccccc2C1=Nc1ccc(F)cc1 | . | -1.3 | . | . | . | .
COC(=O)[C@]12CCCCC=C1N(CCc1ccc(OC)c(OC)c1)C(=O)[C@H](CC(=O)N1CCOCC1)C2 | -3.2 | . | -0.9 | 0.8 | -5.1 | 5.5
C[C@@H]1CN([C@@H](C)CO)C(=O)c2cc(NC(=O)c3ccncc3)ccc2O[C@@H](C)CCCCO[C@@H]1CN(C)Cc1ccc(C(=O)O)cc1 | -16.5 | 3.4 | 22.0 | -1.8 | 59.2* | 3.6
COCCOC(=O)c1[nH]c2c(c1C)C(=O)CC(c1ccco1)C2 (centres undefined) | 64.9* | -7.9 | -4.0 | 7.2 | -13.3 | -9.7
CN(c1cc2c(c3c1ccn3C)C1CCC2C1)C1CCCCC1 (centres undefined) | 7.3 | 1.7 | 14.1 | 2.5 | 9.2 | -0.1
C[C@@H]1CCCCO[C@@H](CN(C)Cc2ccc(C(=O)O)cc2)[C@H](C)CN([C@H](C)CO)C(=O)c2cc(NC(=O)c3ccncc3)ccc2O1 | -9.1 | -5.5 | 5.2 | 2.0 | 104.0* | 20.6
C(=C\c1ccc2ccccc2n1)/c1ccccc1 | 73.9* | 4.7 | 93.9* | -33.0 | 5.9 | -5.5
O=C(N/N=C/c1ccc(O)c([N+](=O)[O-])c1)C1CC1(c1ccccc1)c1ccccc1 (centres undefined) | -0.7 | . | 10.1 | 0.9 | -13.6 | 5.4
CCc1c(C)nc2ncnn2c1NCCc1ccc(OC)cc1 | 47.6 | 4.1 | 6.3 | 10.6* | -7.1 | -44.3
CC(Oc1ccccc1Cl)C(=O)Nc1ccc(S(=O)(=O)Nc2nccs2)cc1 (centres undefined) | 8.7 | -17.3 | -5.4 | 8.7* | -26.7 | 86.9*
COCCNc1nnc(Cc2ccc(Cl)cc2)c(=O)[nH]1 | 0.0 | 3.6 | -5.1 | -0.4 | -9.3 | -2.7
Cc1cccc(NCc2nc(SCC(=O)Nc3ccccc3Br)n[nH]2)c1 | 8.7 | -3.3 | 4.7 | 1.4 | -17.4 | -1.6
COc1ccc(NC(=O)C(=O)NCC2CCCN2S(=O)(=O)c2cccs2)cc1 (centres undefined) | 48.4 | 0.4 | 1.8 | 16.6* | -10.5 | 30.3
C=CCNC(=O)[C@H]1[C@@H]2C(=O)O[C@@H](c3ccccc3)[C@@H](c3ccccc3)N2[C@@H](c2ccccc2OCCO)[C@]12C(=O)Nc1ccc(C#CCC(C(=O)OC)C(=O)OC)cc12 | 54.0* | -8.5 | . | 2.2 | -1.8 | .
CCOc1ccc(/C=C/C(=O)c2ccc(-c3ccccc3)cc2)cc1 | 6.9 | . | -3.2 | . | . | 46.7*
Cc1ccc2nc(NNC(=O)c3ccc(S(=O)(=O)N4CCc5ccccc5C4)cc3)sc2c1 | 26.0 | 9.6 | 34.3 | 8.3* | -9.7 | .
O=C(NCc1ccco1)C1CC(c2cc(C(F)(F)F)cc(C(F)(F)F)c2)=NO1 (centres undefined) | 75.0* | -3.6 | -11.8 | 2.2 | -3.1 | .
C[C@H](CO)N1C[C@H](C)[C@@H](CN(C)C(=O)Nc2ccnc(N3CCOCC3)c2)OCc2cnnn2CCCC1=O | 7.3 | -4.6 | -9.8 | 0.3 | -4.3 | 2.7
CC1CCCN(S(=O)(=O)c2ccc([N+](=O)[O-])cc2)C1 (centres undefined) | 16.4 | 1.7 | 10.2 | 1.2 | -5.7 | 10.6
CCOc1ccc(S(=O)(=O)N2CCOCC2)cc1NC(=O)C1=COCCO1 | 11.6 | 4.6 | -7.7 | -0.1 | 4.4 | 41.0*
